An excerpt weighted towards active compounds, which were near 3.6% of everything screened.
mHTT-CaM PPI inh = disrupts binding of mutant huntingtin to calmodulin; AlphaScreen His-mHTT/GST-CaM binding, luminescence; inhibition, % at 15 µM; P42858; 190,000 tested, 3.6% active;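 further: 0% = both proteins with DMSO and 100% = one protein alone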
Pf apPOL inh = Pf-apPOL DNA polymerase inhibition; Recombinant Pf-apPOL, molecular beacon fluorescence, 1.5 h; inhibition, % at 10 µM; 210,000 tested, 0.25% active
Numbers without * were called inactive; nt = no result shown; ! = not active in a repeat. No stated cut-off is given here; in the data, active means inhibition above about 50%; inactive means the rest.

SMILES	mHTT-CaM PPI inh	Pf apPOL inh
Clc1ccc(OC2=C(c3ccccc3)N3CCN=C3S2)cc1	60.0*	-0.4
COC(=O)COc1ccc2c(c1)OC(=Cc1cc(Cl)cc3c1OCOC3)C2=O	-1.1	-7.7
Cc1ccc(S(=O)(=O)N2CCCC(C)(C(=O)NCc3ccccc3)C2)cc1C (stereo not given)	-0.2	-5.0
COc1ccc(/C=C2\SC(=O)N(CNc3cc(C)ccc3C)C2=O)cc1OC	28.0	2.0
O=C(Nc1ccc2c(c1)OCCO2)c1cc2c(s1)CN(C1CCCC1)C2	46.0	-2.0
CSc1ccccc1N1C(=O)C2CC(C)=C(C)CC2C1=O (stereo not given)	-7.0	-1.2
Cn1nccc1C(=O)N1CCC(CCOc2ccccc2F)CC1	2.0	2.4
OCCN=c1scc(-c2ccc(Br)cc2)n1-c1ccccc1	60.0*	-0.8
CN(C)/C=C1\N=C(c2ccccc2)c2cc(Cl)ccc2N(C)C1=O	51.0*	3.4
Cc1noc(-c2nn(C)c3c2CN(S(=O)(=O)c2ccc(Cl)cc2C)CC3)n1	20.6	-2.7
CCCC(=O)N1CCc2c(c(-c3nc(C4CC4)no3)nn2C)C1	-0.2	-4.4
O=C(Nc1ccc(NC(=O)c2ccc([N+](=O)[O-])cc2Cl)cc1)c1ccccc1	-3.8	-0.1
CCOc1ccc(NC(=O)COc2ccccc2)c([N+](=O)[O-])c1	22.8	-3.5
Cc1cc(Cc2cc(C(C)(C)C)c(O)c(C(C)(C)C)c2)c(O)c(C(C)(C)C)c1	9.3	nt
O=C1NN(c2ccc(Cl)c(Cl)c2)C(=O)/C1=C/c1cc2c(cc1[N+](=O)[O-])OCO2	75.0*	-3.4
CCN(CC)C(=O)CSc1nc2n[nH]c(C)c2c(=N)n1-c1ccc(C)c(Cl)c1	14.0	-3.4
Brc1ccc(CNc2cc3c(cc2Br)OCCO3)cc1	79.0*	-13.4
COc1ccc(C2/C=C\CN(C(=O)C3CCCCC3)[C@@H](C)C(=O)N2Cc2ccc(F)cc2)cc1 (stereo not given in full)	32.6	-2.7
Cc1cc(CNC(=O)Cc2ccc(SC(C)C)cc2)c(C)o1	-16.4	-8.7
O=C(Cc1c(F)cccc1Cl)Nc1nnc(C2CC(=O)N(c3ccccc3)C2)o1 (stereo not given)	64.4*	4.2
CCOC(=O)c1ccc(S(=O)(=O)N2CCN(c3cc(N4CCCC4)ncn3)CC2)cc1	-7.7	-4.9
CC(=O)N1CCc2sc(S(=O)(=O)N3CCN(c4ccccc4Cl)CC3)cc2C1	80.7*	-4.8
C=CCN1C(=O)/C(=C2\SC(N3CC(C)OC(C)C3)=NC2=O)c2cc(Br)ccc21 (stereo not given)	54.1*	nt
CCc1cccc(C)c1-n1nnnc1C(C)(C)Nc1ccccc1	-1.0	-2.8
COc1cccc(C(=O)Oc2coc(CSc3nccc(C)n3)cc2=O)c1OC	33.6	-6.4
SMILES	mHTT-CaM PPI inh	Pf apPOL inh
COc1ccc(OC)c(C2CC(c3ccc(Br)cc3)Nc3nnnn32)c1 (stereo not given)	57.6*	-6.9
Cc1ccc(CN2CCCN(S(C)(=O)=O)CC2)s1	26.6	-3.1
O=C1NC(c2cccs2)Nc2sc3c(c21)CCCC3 (stereo not given)	7.0	-2.3
CCn1cc2c3c(cccc31)CN(C(=O)COc1ccccc1)CC2	75.5*	-8.2
O=S1(=O)c2ccc(N3CCCC3)cc2Oc2ccccc2CN1Cc1cn(Cc2ccc(Cl)cc2)nn1	-1.6	-4.8
CCCCOc1cccc(NC(=O)CSc2cccc3cccnc23)c1	0.1	-0.2
Cc1ccnc(Nc2ccc(N3CCN(C(=O)c4cnccn4)CC3)nn2)c1	90.4*	-7.8
CCN1C(=O)CCC2(CNC(=O)c3ccc(F)cc3)CCCC12 (stereo not given)	-13.3	-0.8
CN(C)c1cccc(C(=O)N2CCc3c(c(C(=O)NCc4ccccc4)nn3C)C2)c1	50.5*	-5.4
Cc1ccccc1C(=O)N1CCCC(c2ccnc(Nc3cccc(F)c3)n2)C1 (stereo not given)	99.5*	-2.0
COc1ccccc1NC(=O)c1c(NC(=O)Cc2ccccc2)sc2c1CCC2	-1.7	-4.2
O=C(CN1CCc2ccccc2C1C(=O)N1CCCCC1)NCc1ccccc1Cl (stereo not given)	8.5	-4.2
COc1ccc(-c2nc3ccccc3[nH]2)cc1	9.5	-4.1
O=C1C2C(c3ccccc3)CC=CC2[C@H](c2cccc(Br)c2)N1Cc1ccccc1 (stereo not given in full)	100.3*	-0.7
Cn1cc(-c2nc(C(=O)NCc3ccc(F)c(Cl)c3)cs2)c2cccnc21	100.2*	2.1
CCOCCCNC(=O)c1cccnc1SCc1ccccc1Cl	-9.0	-21.1
OCCN(CCO)CC(O)Cn1c2ccc(Cl)cc2c2cc(Cl)ccc21 (stereo not given)	100.2*	-0.1
COc1ccc(OC)c(CN2CCN(C(=O)c3cccnc3)CC2)c1	2.7	-0.3
O=C(Cn1cccc1)N1CCC(c2nnc(-c3ccc(F)cc3)o2)CC1	11.5	9.4
CNC(=O)c1cc(=O)[nH]c2c(Cl)cccc12	-3.3	-2.1
Oc1c(C(Nc2ccccn2)c2ccccc2F)ccc2cccnc12 (stereo not given)	100.0*	-0.8
Cn1c(C2CCN(S(=O)(=O)c3ccccc3Cl)CC2)cc(=O)n2nccc12	-2.0	1.9
Cc1cc2cc(CNC(=O)Cc3ccc(F)cc3)ccc2n1C	56.0*	-26.5
CC(C)c1cc(C2CCCN2C(=O)Cc2ccc(Cl)cc2)on1 (stereo not given)	-1.3	-3.2
O=C(O)CCC(=O)Nc1nc2n(n1)C(c1ccccc1)C=C(c1ccc(Cl)cc1)N2 (stereo not given)	31.0	2.3
SMILES	mHTT-CaM PPI inh	Pf apPOL inh
COc1ccc(CNC(=O)C2(C)CCCN(C(=O)c3cccc(F)c3)C2)cc1 (stereo not given)	5.2	-0.8
O=[N+]([O-])c1ccc(SCc2ccco2)c2cccnc12	100.0*	-5.9
Cc1ccc(C2C(C#N)=C(N)Oc3c2ccc2cccnc32)cc1 (stereo not given)	58.3*	-5.0
CC(C)(C)c1csc(CN2CCN(CC(=O)NC3CCCCC3)CC2)n1	100.0*	-1.4
COc1ccccc1NC(=O)c1cnn(-c2ccccc2)c1NC(=O)c1cccc(F)c1	59.0*!	8.3
Cc1cc(C)n(CCNC(=O)c2cc(-c3ccco3)on2)n1	-0.3	5.8
O=C(c1ccnc(N2CCCCC2)n1)N1CCN(c2cccc(Cl)c2)CC1	56.4*	2.9
O=C(Nc1ccc(N2CCCN(C(=O)C3CC3)CC2)cc1)c1cc(-c2ccccc2)on1	12.8	-3.5
Nc1nnc(SCc2ccc(OC(F)(F)C(F)F)cc2)s1	-4.1	-6.2
N#CC1=CN(c2ccccc2C(F)(F)F)c2cc(Cl)ccc2S1(=O)=O	-5.7	-2.0
COc1ccc(C2=NC3(CCN(CC(=O)NCc4ccccc4)CC3)NC2=O)cc1	3.5	-19.7
COc1ccc(C(NC(=O)c2cccc(OC)c2)c2cc(Cl)c3cccnc3c2O)cc1 (stereo not given)	28.0	-0.8
O=C(Cc1c[nH]c2ccccc12)N(Cc1cccs1)C1(C(=O)NC2CCCCC2)CCCCC1	1.0	0.0
Cn1ccc2c(-c3cccnc3)cc3c(c21)C1CCC3C1 (stereo not given)	31.5	-7.8
CC1CCCCC1NC(=O)Nc1cn(C)c2ccccc12 (stereo not given)	-10.3	-0.9
c1ccc(-c2cnc(-c3cccc4ccccc34)o2)cc1	-27.0	nt
O=C1[C@H](Cc2ccccc2)NC/C=C\C[C@H](c2ccco2)N1Cc1ccccc1	51.0*	1.2

Screening results as filed in PubChem.
